Results taken from the antibiotic and cytotoxicity screens of Wong et al. (2023).
The whole screen tested about 39,000 compounds, of which about 3,300 (8.5%) were called active. This excerpt belongs to a sample that is enriched for actives.

tested on: HepG2; assay: cytotoxicity call (relative viability < 0.9); conditions: 10 µM

Row | SMILES | cytotoxicity call
1 | COc1ccc(S(=O)(=O)N(C)C[C@H]2Oc3cc(C#CC4CC4)ccc3S(=O)(=O)N([C@H](C)CO)C[C@@H]2C)cc1 | inactive
2 | O=C(NCCCN1CCOCC1)c1ccc(Cl)cc1 | inactive
3 | C[C@@H]1CN([C@H](C)CO)C(=O)c2cc(NC(=O)Nc3ccc(C(F)(F)F)cc3)ccc2O[C@@H](C)CCCCO[C@H]1CN(C)C(=O)c1ccccc1 | inactive
4 | Cc1ccc(S(=O)(=O)N(C)C[C@H]2OCCCC[C@H](C)Oc3ccc(NC(=O)Nc4cccc5ccccc45)cc3C(=O)N([C@H](C)CO)C[C@@H]2C)cc1 | inactive
5 | C[C@@H]1CN([C@@H](C)CO)C(=O)c2c(c3ccccc3n2C)-c2ccccc2CO[C@@H]1CN(C)Cc1ccc2c(c1)OCCN2C | inactive
6 | COc1ccc(NC(=O)Nc2ccc3c(c2)CC(=O)N([C@H](C)CO)C[C@H](C)[C@H](CN(C)CC2CCCCC2)O3)cc1 | inactive
7 | Cc1ccc(S(=O)(=O)Nc2ccc3c(c2)CC(=O)N([C@@H](C)CO)C[C@H](C)[C@H](CN(C)Cc2ccc(C(F)(F)F)cc2)O3)cc1 | inactive
8 | C[C@@H]1CN([C@@H](C)CO)S(=O)(=O)c2ccc(Br)cc2O[C@H]1CN(C)CC1CCOCC1 | inactive
9 | Cc1ccc(S(=O)(=O)Nc2ccc3c(c2)CC(=O)N([C@@H](C)CO)C[C@H](C)[C@H](CN(C)Cc2ccc(Cl)c(Cl)c2)O3)cc1 | active
10 | C[C@@H]1CN([C@H](C)CO)C(=O)c2cc(NC(=O)Nc3cccc4ccccc34)ccc2O[C@@H]1CN(C)Cc1ccc(Oc2ccccc2)cc1 | active
11 | CC(C)=CCC/C(C)=C/CC1=C(C)C(=O)c2ccccc2C1=O | inactive
12 | C[C@@H](NC(=O)[C@@H]1CCCC[C@H]1C(=O)O)c1ccccc1.C[C@@H](NC(=O)[C@H]1CCCC[C@H]1C(=O)O)c1ccccc1 | inactive
13 | C=C(C)C1CCC2(C(=O)O)CCC3(C)C(CCC4C5(C)CCC(O)C(C)(C)C5CCC43C)C12 (configuration not stated) | inactive
14 | COCCc1nc2c(c(=O)n(C)c(=O)n2C)n1C | inactive
15 | COc1ccc(S(=O)(=O)N(C)C[C@@H]2Oc3c(NC(=O)c4cc(C)nn4C)cccc3C(=O)N([C@@H](C)CO)C[C@H]2C)cc1 | inactive
16 | Cc1ccc(S(=O)(=O)N2C[C@H](O)COC[C@H]3O[C@H](CC(=O)NCc4ccc5c(c4)OCO5)CC[C@@H]32)cc1 | inactive
17 | COc1ccc(NC(=O)Nc2ccc3c(c2)CC(=O)N([C@@H](C)CO)C[C@@H](C)[C@H](CN(C)C(=O)Nc2cccc4ccccc24)O3)cc1 | inactive
18 | C[C@H]1CN([C@@H](C)CO)C(=O)c2cccc(NC(=O)c3ccncc3)c2O[C@@H]1CN(C)S(=O)(=O)c1cn(C)cn1 | inactive
19 | Cc1ccc(S(=O)(=O)N2CCOCC2)cc1NC(=O)CN1C(=O)CN(C)C1=O | inactive
20 | C[C@@H]1CN([C@@H](C)CO)C(=O)c2cc(NC(=O)Nc3cccc4ccccc34)ccc2O[C@@H](C)CCCCO[C@H]1CN(C)Cc1ccccc1 | active
21 | C[C@H]1CCCCO[C@H](CN(C)CC2CCCCC2)[C@@H](C)CN([C@@H](C)CO)C(=O)c2cc(NC(=O)Cc3ccccc3)ccc2O1 | active

Row | SMILES | cytotoxicity call
22 | COc1ccc(NC(=O)Nc2ccc3c(c2)C(=O)N([C@H](C)CO)C[C@H](C)[C@@H](CN(C)Cc2ccc(C(F)(F)F)cc2)O3)cc1 | inactive
23 | COc1ccc(S(=O)(=O)N(C)C[C@@H]2OCCCC[C@@H](C)Oc3ccc(NC(=O)Nc4ccc(C(F)(F)F)cc4)cc3C(=O)N([C@H](C)CO)C[C@H]2C)cc1 | inactive
24 | C[C@H](CO)N1C[C@H](C)[C@@H](CN(C)Cc2ccc(C(=O)Nc3ccccc3N)cc2)Oc2c(NS(=O)(=O)c3ccc(Cl)cc3)cccc2C1=O | inactive
25 | COc1ccc(S(=O)(=O)Nc2ccc3c(c2)C(=O)N([C@H](C)CO)C[C@H](C)[C@@H](CN(C)C(=O)C2CCCCC2)OCCCC[C@H](C)O3)cc1 | inactive
26 | Cc1ccc(Oc2nnc(-c3cccs3)c3ccccc23)cc1 | inactive
27 | C[C@@H]1CN([C@H](C)CO)S(=O)(=O)c2ccc(C#CC3CCCC3)cc2O[C@H]1CN(C)Cc1cncnc1 | inactive
28 | C[C@H](CO)N1C[C@H](C)[C@@H](CN(C)C(=O)Nc2ccccc2)Oc2cc(Br)ccc2S1(=O)=O | inactive
29 | C[C@H](CO)N1C[C@H](C)[C@H](CN(C)S(C)(=O)=O)Oc2cc(C#Cc3ccc(F)cc3)ccc2S1(=O)=O | active
30 | COc1ccc2c3c(n(c2c1)C)[C@@H](CO)N(C[C@]13CCN(CC1)C(=O)c1ccccc1F)C(=O)Nc1ccc(cc1)F | inactive
31 | C=CCC[C@H](Cc1ccc(F)cc1)C(=O)O[C@@H](CNC(=O)[C@@H](CC=C)CC(=O)N[C@H](CO)Cc1ccccc1)c1ccccc1 | inactive
32 | CCCC[C@@H](O)c1ccccc1 | inactive
33 | CCCN(C)C[C@@H]1OCCCC[C@@H](C)Oc2ccc(NC(=O)C3CCCCC3)cc2C(=O)N([C@@H](C)CO)C[C@@H]1C | inactive
34 | CC(C)Cc1ccc(C(C)C(=O)O)cc1 (configuration not stated) | inactive
35 | O=C(C=Cc1ccc(O)cc1)c1ccccc1 | active
36 | COc1ccc(CN(C)C[C@H]2OCCCC[C@@H](C)Oc3ccc(NC(=O)Nc4ccccc4)cc3C(=O)N([C@@H](C)CO)C[C@H]2C)cc1 | active
37 | CN1CCN(C(=O)C[C@@H]2C=C[C@@H](NC(=O)c3ccc4c(c3)OCO4)[C@H](CO)O2)CC1 | inactive
38 | C[C@@H]1CN([C@H](C)CO)C(=O)c2cc(NS(=O)(=O)c3ccc(Cl)cc3)ccc2O[C@@H](C)CCCCO[C@@H]1CN(C)Cc1ccc2c(c1)OCO2 | inactive
39 | C[C@@H]1CN([C@@H](C)CO)C(=O)c2cc(NS(=O)(=O)c3ccc(F)cc3)ccc2O[C@@H]1CN(C)Cc1ccc(Cl)c(Cl)c1 | inactive
40 | C[C@@H]1CCCCO[C@H](CN(C)CC2CCCCC2)[C@H](C)CN([C@H](C)CO)C(=O)c2cc(NC(=O)Nc3ccc(F)cc3)ccc2O1 | active
41 | C[C@H](CO)N1C[C@H](C)[C@H](CN(C)Cc2ccc(Oc3ccccc3)cc2)Oc2ccc(NC(=O)Nc3ccc(C(F)(F)F)cc3)cc2C1=O | active
42 | C[C@@H]1CN([C@H](C)CO)C(=O)Cc2cc(NC(=O)Nc3ccc(C(F)(F)F)cc3)ccc2O[C@@H]1CN(C)C(=O)Nc1ccc(C(F)(F)F)cc1 | active

Row | SMILES | cytotoxicity call
43 | Cn1c(=O)[nH]c2ccccc21 | inactive
44 | O=C(C[C@@H]1CC[C@H]2[C@@H](COC[C@@H](O)CN2S(=O)(=O)c2cccc(Cl)c2)O1)NCc1ccc2c(c1)OCO2 | inactive
45 | C[C@H]1CN([C@@H](C)CO)C(=O)c2cc(NS(C)(=O)=O)ccc2O[C@H]1CN(C)S(C)(=O)=O | inactive
46 | COc1ccc(C#Cc2ccc3c(c2)[C@]2(C(=O)N3)[C@H](c3ccc(OCCO)cc3)N3[C@H](c4ccccc4)[C@H](c4ccccc4)OC(=O)[C@H]3[C@@H]2C(=O)NC[C@H](O)c2ccccc2)cc1 | inactive
47 | Cc1noc(C)c1S(=O)(=O)Nc1ccc2c(c1)C(=O)N([C@@H](C)CO)C[C@@H](C)[C@@H](CN(C)C(=O)Nc1ccc(C(F)(F)F)cc1)OCCCC[C@@H](C)O2 | inactive
48 | CC(C)(C)S(=O)N1Cc2cc(C(=O)NCc3ccc4c(c3)OCO4)nc(-c3cccc(-c4cccc(F)c4)c3)c2[C@@H]1CCO (some centres not stated) | active
49 | C[C@H](CO)N1C[C@H](C)[C@@H](CN(C)Cc2ccc(Oc3ccccc3)cc2)Oc2ncc(-c3ccncc3)cc2C1=O | inactive
50 | COc1ccc(NC(=O)N(C)C[C@H]2OCCCC[C@@H](C)Oc3ccc(NS(=O)(=O)c4c(C)noc4C)cc3C(=O)N([C@H](C)CO)C[C@@H]2C)cc1 | inactive
51 | C[C@@H]1CN([C@H](C)CO)S(=O)(=O)c2ccc(C#CCC3CCCC3)cc2O[C@H]1CN(C)C(=O)CN(C)C | inactive
52 | O=C(Cn1ccc([N+](=O)[O-])n1)N1CCOCC1 | inactive
53 | C[C@H](CO)N1C[C@H](C)[C@@H](CN(C)Cc2ccc(Oc3ccccc3)cc2)Oc2ccc(NC(=O)C3CCCCC3)cc2CC1=O | inactive
54 | O=C(Nc1ccc(C(F)(F)F)cc1)Nc1ccc2c(c1)[C@H]1C[C@H](CC(=O)N3CCc4ccccc4C3)O[C@@H](CO)[C@H]1O2 | inactive
55 | Cc1noc(C)c1NC(=O)Nc1cccc2c1O[C@H](CN(C)C(=O)NC(C)C)[C@@H](C)CN([C@@H](C)CO)C2=O | inactive
56 | C[C@@H]1CCCCO[C@@H](CN(C)C(=O)Cc2ccccc2)[C@H](C)CN([C@H](C)CO)C(=O)c2cc(NC(=O)Nc3ccc(F)cc3)ccc2O1 | active
57 | Cc1cc(C(=O)Nc2cccc3c2O[C@@H](CN(C)S(=O)(=O)c2cn(C)cn2)[C@@H](C)CN([C@H](C)CO)C3=O)n(C)n1 | inactive
58 | COc1ccc(S(=O)(=O)N(C)C[C@H]2OCCCC[C@H](C)Oc3ccc(NC(=O)C4CCCCC4)cc3C(=O)N([C@@H](C)CO)C[C@@H]2C)cc1 | inactive
59 | C[N+](C)(C)CCCCNC(=O)[C@H]1C[C@H]2C(=O)N[C@@H](CCCC[N+](C)(C)C)C(=O)N2[C@H]1c1ccc(O)cc1 | inactive
60 | C[C@H](CO)N1C[C@H](C)[C@@H](CN(C)Cc2ccc(Cl)c(Cl)c2)Oc2ccc(NS(=O)(=O)c3ccccc3)cc2C1=O | inactive
61 | C[C@@H]1CN([C@H](C)CO)C(=O)Cc2cc(NS(=O)(=O)c3ccc(Cl)cc3)ccc2O[C@H]1CN(C)S(C)(=O)=O | inactive
62 | COCCCNC(=O)[C@@]1(Sc2ccc(C)cc2)CC(=O)N(Cc2cc(C(F)(F)F)cc(C(F)(F)F)c2)[C@@H]1c1ccc(CO)cc1I | inactive
